# Assay results as given in ChEMBL document CHEMBL3988442, “University of Dundee, Small-Polar-MMV Screening Library” (2021).
# Among all 69,000 compounds or so, about 10 (0.01%) showed an effect of 50% or more. The sample holds strong results, similar compounds and a random draw of the others, so the mix is not that of the screen.
# Molecular target: ClpP1P2 (Mycobacterium tuberculosis (strain ATCC 25618 / H37Rv)) (UniProt P9WPC5+P9WPC3)
# Experiment: in vitro assay to detect presence of AMC directly proportional to the activity of ClpP1P2. GHDDI collaboration.
# Format: functional
# Set-up: scale not given: direction of the effect not stated beside the values
# Conditions: 50 µM
row,SMILES,Percent Effect [%]
1,Cc1nc(COC[C@@]23CCC[C@@H]2CN(Cc2cnn(C)c2)C3)cs1,2.95
2,c1cc(CN2CCO[C@@H]3CNC[C@@H]32)co1,-6.86
3,O=C(N1CCCC1)N1C[C@H]2CC[C@@H]1CN(Cc1ccncc1)C2,-3.97
4,O=C1CC[C@]2(CC[C@@H](NCc3cccnc3)CC2)N1Cc1ccccc1,9.66
5,O=C1[C@H]2CN(CC3CCOCC3)C[C@H]2CN1Cc1cccc(F)c1,7.64
6,O=C(N1CCOCC1)N1C[C@H]2CC[C@@H]1CN(C1Cc3ccccc3C1)C2,4.16
7,Cc1noc(C)c1CN1C[C@H]2CNC[C@H]2C1,3.63
8,O=C1NC(c2ccccc2)=N[C@@]12CC[C@@H]1CN(Cc3ccco3)C[C@@H]12,-1.45
9,CCN(Cc1nc2c(cnn2C)c(=O)[nH]1)Cc1cccs1,61.1
10,CN(C)S(=O)(=O)N1C[C@H]2CCC[C@@]2(COCC2CC2)C1,0.536
11,CN(C)S(=O)(=O)N1C[C@@H]2CC[C@H](C1)N(Cc1ccc3c(c1)OCCO3)C2,-5.61
12,CC(C)N1CC[C@H]2[C@H](C[C@@H](Cn3cncn3)N2c2nccs2)C1,9.71
13,Cc1nc(CN2CCO[C@@H]3CN(Cc4ccccn4)CC[C@@H]3C2)cs1,-1.41
14,COCCN1CC[C@@H]2CN(Cc3nccn3C)C[C@@H]2C1,3.59
15,CN(C)C(=O)N1CC[C@H]2[C@H]1CCN2c1nncs1,-2.44
16,CN(C)S(=O)(=O)N1CC[C@]2(O)CCN(Cc3cccc(C#N)c3)C[C@@H]2C1,-12.9
17,COc1ccc(CN2C[C@@H](N(C)Cc3ccco3)[C@H]3OCCC[C@H]32)cc1,8.12
18,CN(C)c1nccc(N2CCO[C@H]3CN(Cc4ccsc4)C[C@H]32)n1,-1.49
19,COc1ccc(CC(=O)N2C[C@H]3CN(Cc4ccccn4)C[C@H]3C2)cc1,-3.43
20,COCCNC(=O)[C@H]1C[C@@H]2CCN(c3ccncn3)C[C@H]2O1,-14.9
21,O=C(c1ccncc1)N1C[C@@H]2OCCN(CCN3CCCC3)[C@@H]2C1,-8.83
22,CNC(=O)[C@H]1C[C@@H]2CN(C(=O)c3ccsc3)C[C@@H]2N1S(C)(=O)=O,-13.7

row,SMILES,Percent Effect [%]
1,Cc1noc(C)c1CN1C[C@H](OCC(=O)N(C)C)[C@H]2OCCC[C@H]21,-8.82
2,N#Cc1ccccc1CN1C[C@@H]2CC[C@H](C1)N(CC1CC1)C2=O,-3.85
3,CC1=N[C@@]2(CC[C@@H]3CN(CC4CC4)C[C@@H]32)C(=O)N1CC1CC1,-5.13
4,N#Cc1ccccc1C(=O)N1C[C@H]2CC[C@@H]1CN(c1ncccn1)C2,12.4
5,COc1cc(CN2CCCCCC2c2cccs2)cc(OC)c1O (stereo not given),52.1
6,COC[C@]12COC[C@H]1CN(Cc1ccc3ccccc3n1)C2,8.31
7,COc1ccc(-c2ncccc2C(=O)N2C[C@H]3CC[C@@H]2C3)cn1,-2.59
8,Cc1noc([C@@]23CCO[C@@H]2CCN(C(=O)CN(C)C)C3)n1,-12.4
9,COCC(=O)N1C[C@H](N(C)Cc2cncnc2)[C@H]2OCCC[C@H]21,3.58
10,COc1cc2c(cc1-c1nc3c(cnn3C(C)C)[nH]1)OCO2,56.2
11,CCN(CC)Cc1cc(C(=O)N2CC[C@@]3(O)CCCC[C@H]3C2)c(C)o1,-7.09
12,Cc1nccc([C@@H]2C[C@@H]3CCN(Cc4c(C)noc4C)C[C@H]3O2)n1,9.38
13,Cc1cccc2nc(C(=O)N3CCCC[C@]4(C)NC(=O)CCC[C@H]34)cn12,-8.66
14,CCN1C[C@H]2CCN(Cc3ccncc3)C(=O)[C@@H]2C1,-1.34
15,Cc1ccc(CN2CC[C@@H]3[C@@H]2CCN3C(=O)Cc2cccs2)o1,16.6
16,Cc1cnc(N2C[C@H]3CCCC(N(C)Cc4ccccn4)[C@H]3C2)nc1 (stereo not given in full),6.27
17,CN(C)C(=O)N1CCC[C@]2(C(=O)N(C)C)CN(c3ccccn3)C[C@@H]2C1,-16.1
18,Cc1cnc(CNC(=O)[C@@H]2CC[C@@H]3[C@@H](CCN3Cc3ccco3)O2)cn1,-0.464
19,COCC(=O)N1CCN(S(=O)(=O)c2cccs2)[C@H]2CS(=O)(=O)C[C@H]21,21.1
20,CN1C[C@H]2CN(C(=O)c3ccc4c(c3)OCO4)CCN2C1=O,-1.11
21,Cn1cc(CN2CC[C@@H]3O[C@H](C(=O)N4CCOCC4)C[C@@H]32)cn1,-11.6
22,N#Cc1cccc(CN2CC[C@@H]3[C@@H]2CC(=O)N3CCN2CCCC2)c1,-6.88

row,SMILES,Percent Effect [%]
1,CCN1CC[C@@]2(C(=O)N(C)C)CCN(S(=O)(=O)c3ccccc3)CC[C@@H]12,-6.35
2,O=C(NCc1ccccn1)[C@H]1COC[C@H]2CN(CC3CC3)C[C@H]21,7.53
3,Fc1cccnc1O[C@H]1CN(Cc2ccoc2)[C@@H]2CCCO[C@H]12,5.17
4,CCS(=O)(=O)N1C[C@H]2CN(CC3CC3)C(=O)[C@H]2C1,7.7
5,C[C@H]1C[C@H]2CN(C(=O)CCc3ccccc3)CC[C@H]2O1,-7.99
6,O=C(NC1CCC1)[C@@H]1C[C@@H]2CCN(Cc3cccs3)C[C@@H]2O1,-6.23
7,Cc1ccc(CN2C[C@@H]3CCN(Cc4ccncc4)C(=O)[C@H]3C2)s1,54
8,Cc1cc(CN2CCCC2)cc(Oc2ccc3c(c2)CC(CN)O3)c1 (stereo not given),-31.6
9,Cn1cccc1C(=O)N1CC[C@H]2[C@H](CO[C@H]2CNS(C)(=O)=O)C1,5.31
10,Cc1nc(NCC2CC2)nc2c1COCC21CCN(C(=O)C(C)(C)C)C1 (stereo not given),97.5
11,CNCCN1C(=O)CC[C@H]2CN(c3cnc4ccccc4n3)CC[C@H]21,-92.8
12,C[C@@H]1C(=O)NC[C@H]2CN(CCc3ccccc3)C[C@H]21,11.1
13,Fc1cnc(N2CCO[C@H]3[C@H](OCCN4CCCC4)CC[C@@H]32)nc1,-0.916
14,O=C(NCCc1cccs1)[C@]12COC[C@H]1CN(Cc1ccccn1)C2,21.1
15,Fc1cnc(N2CCO[C@H]3CN(CC4CCOC4)C[C@H]32)nc1 (stereo not given in full),-12.3
16,Cn1cc(CN2CC[C@@H]3[C@@H](CCC(=O)N3CCc3ccccc3)C2)cn1,-11.2
17,CCCc1nc(N2CCCN3CCC[C@H]3C2)c2cnn(C)c2n1,7.09
18,CCc1cnc(N2C[C@H]3C[C@H](C(=O)N4CCOCC4)[C@@H](C2)O3)nc1,7.75
19,O=C(CCc1ccccc1)N1C[C@H]2CCN[C@H]2C1,0.746
20,CC(CN1CC[C@@H]2CCCC[C@@H]2C1)n1cnc2ccccc21 (stereo not given in full),-9.76
21,COCCNC(=O)[C@H]1C[C@@H]2CCN(c3ncccn3)C[C@H]2O1,-14.4
